# Laboratory results taken from article PMC4336329 (PLoS ONE, 2015).
# About 14,000 (4.5%) of roughly 310,000 compounds showed an effect of 50% or more. Effects have a minus sign here. The entries come from a sample that favours strong results as a whole.
# Molecular target: human ether-à-go-go-related gene (hERG) potassium channel (human, UniProt Q12809)
# Test: primary screen, population patch clamp on CHO cells stably expressing hERG; higher = less effect of the substance
# 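Further: peak tail current of the secondary pulse compared with the same well before compound.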
# Chain of human ether-à-go-go-related gene (hERG) potassium channel (Q12809 whole entry, looked up): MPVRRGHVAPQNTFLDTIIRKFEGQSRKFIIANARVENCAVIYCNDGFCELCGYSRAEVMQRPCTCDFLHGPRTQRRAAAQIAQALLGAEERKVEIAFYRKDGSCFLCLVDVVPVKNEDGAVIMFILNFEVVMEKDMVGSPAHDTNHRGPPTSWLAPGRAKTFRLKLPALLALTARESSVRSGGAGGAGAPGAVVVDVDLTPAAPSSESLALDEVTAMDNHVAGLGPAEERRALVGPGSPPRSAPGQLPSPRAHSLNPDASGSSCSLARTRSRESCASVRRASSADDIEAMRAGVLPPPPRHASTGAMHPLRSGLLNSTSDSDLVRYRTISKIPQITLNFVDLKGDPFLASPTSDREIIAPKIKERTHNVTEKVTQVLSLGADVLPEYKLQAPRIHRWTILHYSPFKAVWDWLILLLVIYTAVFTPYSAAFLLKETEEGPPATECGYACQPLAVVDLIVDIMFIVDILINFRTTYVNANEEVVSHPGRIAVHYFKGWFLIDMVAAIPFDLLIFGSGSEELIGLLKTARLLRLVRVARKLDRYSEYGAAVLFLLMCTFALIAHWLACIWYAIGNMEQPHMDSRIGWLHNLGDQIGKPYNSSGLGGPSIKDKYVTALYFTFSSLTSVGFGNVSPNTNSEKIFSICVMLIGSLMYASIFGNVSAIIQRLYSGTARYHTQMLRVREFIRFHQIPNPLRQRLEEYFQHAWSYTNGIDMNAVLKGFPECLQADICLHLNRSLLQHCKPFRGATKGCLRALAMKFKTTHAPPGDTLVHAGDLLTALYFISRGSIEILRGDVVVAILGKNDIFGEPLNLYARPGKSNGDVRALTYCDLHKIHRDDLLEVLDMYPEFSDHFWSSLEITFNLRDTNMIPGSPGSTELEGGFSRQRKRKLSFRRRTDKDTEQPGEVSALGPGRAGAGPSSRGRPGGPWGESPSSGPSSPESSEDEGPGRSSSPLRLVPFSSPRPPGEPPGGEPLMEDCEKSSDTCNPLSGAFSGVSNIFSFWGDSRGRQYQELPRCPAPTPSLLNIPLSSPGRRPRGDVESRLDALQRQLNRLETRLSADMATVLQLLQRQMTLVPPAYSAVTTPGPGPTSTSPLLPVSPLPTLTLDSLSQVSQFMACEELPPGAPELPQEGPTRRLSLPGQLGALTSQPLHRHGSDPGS
row,Compound,"hERG current change (%, negative = inhibition) at 10uM [%]"
1,CCOC(=O)C1(Cc2cccc(Cl)c2)CCCN(C(=O)c2cc(C)on2)C1 (centres unmarked),-9.8
2,O=C1C2CCCN2C(c2ccccc2F)N1c1cccc(Cl)c1 (centres unmarked),3.69
3,O=C(CSc1nc2cc(C(=O)O)ccc2c(=O)n1-c1ccc(F)cc1)Nc1ccc(F)c(F)c1F,1.54
4,O=C(NCc1ccccc1)C1=C[C@H](c2coc3ccccc3c2=O)C[C@H](OCc2ccc(CO)cc2)O1,-38.1
5,Cc1ccc(OC(=O)c2cccc(S(=O)(=O)N3CCN(C)CC3)c2)c(Br)c1,-19.5
6,O=C(NC1CCS(=O)(=O)C1)/C(=C/c1ccc(Cl)cc1)NC(=O)c1ccccc1 (centres unmarked),-55
7,COc1ccc(CCNC(=O)C2CC3Cn4c(nc5cc(C)c(C)cc54)C3N2C)cc1 (centres unmarked),-31.4
8,COc1cccc(-c2nnn(CC(=O)O)n2)c1,9.1
9,CC(C)NC(=S)N1CCN(C(c2ccccc2)c2ccccc2)CC1,-34.7
10,Cl.O=C(CCN1CCCCCC1)Nc1ccc(F)cc1,-42.8
11,CC(=O)N(C)c1ccc(NC(=O)Nc2cccc3ccccc23)cc1,-2.88
12,N=c1c(C(=O)NC2CCCCC2)cc2c(=O)n3ccccc3nc2n1Cc1ccccc1,-69.8
13,O=C(O)c1ccc(NS(=O)(=O)c2ccc(N3CCCC3)c([N+](=O)[O-])c2)cc1,11.3
14,O=C(Cn1c(NCCO)nc2ccccc21)N1CCN(Cc2ccccc2)CC1,-9.47
15,COc1ccc(COCC(O)CN2CCCCC2)cc1OC.Cl (centres unmarked),16.6
16,Cc1ccc2c(c1)NC(=O)C(CC(=O)NCCCN1CCCCC1)O2 (centres unmarked),-0.113
17,O=C(NCCOc1ccccc1)c1ccccc1SCC(=O)N1CCCC1,14.9
18,COc1ccc(S(=O)(=O)N2CCOc3ccccc32)cc1,-1.55
19,Cc1ccc(C)c(CN2C(=O)CSc3ccc(C(=O)N4CCCC4)cc32)c1,-17
20,COc1ccc(N2CCN(C(=O)c3ccc(SC)cc3OC)CC2)cc1,-55.3
21,CCOC(=O)N1CCN(CC(=O)Nc2ccc(Oc3ccccc3)cc2)CC1,-50.1
22,Cc1c(C(=O)N2CCN(CCc3ccccn3)CC2)oc2ccc(Cl)cc12,-81.1
23,O=C(c1ccc(OC2CCN(CCCc3ccccc3)CC2)cc1)N1CCCC1,-69.8

row,Compound,"hERG current change (%, negative = inhibition) at 10uM [%]"
1,Cn1c(=O)n(-c2ccc(Cl)cc2)c(=O)c2c3c(sc21)COC(C)(C)C3,3.68
2,CCc1nnc(NC(=O)c2cc(S(=O)(=O)N(CC)CC)ccc2Cl)s1,-7.31
3,COc1ccc2[nH]c(CN3CCC(n4nccc4NC(=O)C4CC4)CC3)c(C)c2c1,-63.3
4,Cc1cc(C)cc(N(CC(=O)Nc2cc(C)ccc2C)S(=O)(=O)c2c(C)[nH]c(=O)[nH]c2=O)c1,5.03
5,COc1cc2ncc(S(=O)(=O)c3ccccc3)c(N3CCC4(CC3)OCCO4)c2cc1OC,-80.8
6,CN1CCN(CCC(=O)N/N=C/c2cc3c(cc2[N+](=O)[O-])OCO3)CC1,9.64
7,COc1ccc(Nc2nc3ccccc3n2C)cc1,11.3
8,C=CCn1c(O)c(N=Nc2ccccc2C)c2ccccc21,4.06
9,COc1ccc(NC(=O)CCCn2c(=O)c3sccc3n(Cc3cccc(C)c3)c2=O)cc1,12.7
10,C[C@]12CC[C@H](O)C[C@H]1CC[C@@H]1C2CC[C@]2(C)[C@@H](C3=CC(=O)OC3)[C@@H](O)C[C@]12O (some centres unmarked),21.1
11,COc1ccc(-c2cn(-c3ccccc3)c3[n+]2CCS3)cc1,-38
12,O=c1c2ccccc2nc2n1CC/C2=C\N1CCN(c2ccc([N+](=O)[O-])cc2)CC1,-78.1
13,COc1cccc(CNC(=O)CCC2CCCN(C(=O)Cc3ccccc3F)C2)c1 (centres unmarked),-7.61
14,CCN(CC)S(=O)(=O)c1ccc2nc(CSc3nnnn3-c3ccc(O)cc3)[nH]c2c1,-53.9
15,CSc1ccc(C(=O)C2CCCN(Cc3cc4ccccc4[nH]3)C2)cc1 (centres unmarked),-48.8
16,Br.C=CCn1c(=N)n(CC(=O)c2ccc(Cl)cc2)c2ccccc21,-36.1
17,Cc1nn(-c2ccccc2)c2c1C1(C(=O)N(C(C)C)c3ccccc31)C(C#N)=C(N)O2 (centres unmarked),-1.88
18,CC1(C)NC(=O)N(CCCCOc2cccc(C(F)(F)F)c2)C1=O,-6.92
19,CCC(CC)C(=O)Nc1nnc(S(=O)(=O)N2CCCCCC2)s1,1.54
20,Cc1ccc(Cl)c(OC(=O)c2nn(C(C)C)c(=O)c3ccccc23)c1,-2.19
21,CSc1ccc(CN(C)C(C)C(=O)NCc2ccccc2)cc1 (centres unmarked),-32.8
22,Cc1nn(Cc2ccccc2)c(C)c1C(=O)OCC(=O)c1cc(C)n(CC(F)(F)F)c1C,-2.57
23,COc1cc(/C=C/c2nc(N)nc(-c3ccccc3O)n2)cc(OC)c1OC,-3.86

row,Compound,"hERG current change (%, negative = inhibition) at 10uM [%]"
1,COc1ccc(NC(=O)[C@H](Cc2c[nH]c3ccccc23)NC(=O)[C@@H]2Cc3ccccc3CN2)cc1,-36.8
2,C/C(=N\NC(=O)c1cccc(S(=O)(=O)N2CCOCC2)c1)c1ccc(O)cc1,11.4
3,COc1ccc2[nH]c3c(=O)n4c(nc3c2c1)SCC4,6.11
4,COc1ccc(S(=O)(=O)N2CCN(Cc3ccc4c(c3)OCO4)CC2)cc1F,-30.5
5,CS(=O)(=O)N1CCN(c2ccc(NC(=O)c3ccc(-c4ccc(Cl)cc4)o3)cc2)CC1,-10.6
6,COc1cccc(C(=O)C2CCCN(C(=O)c3ccccc3Cl)C2)c1 (centres unmarked),5.15
7,CCOC(=O)CSc1nc2c(c(=O)[nH]c(=O)n2C)n1CCc1ccccc1,-1.16
8,Cn1c(SCC(=O)OC2CCCCC2)nnc1-c1ccco1,0.11
9,CC(CCc1ccccc1)NC(=O)c1cccc([N+](=O)[O-])c1 (centres unmarked),-8.01
10,C=CCNC(=O)C1CCN(c2nc(C)cc(-c3ccccc3)n2)CC1,-51.3
11,C/C=C/c1ccc(OCCCCN2CCN(CC)CC2)c(OC)c1.O=C(O)C(=O)O,-29.5
12,Cc1cc(OCC(=O)N[C@H](C(=O)O)c2ccccc2)c2c3c(c(=O)oc2c1)CCC3,12.1
13,CC1(C)C(=O)OC(c2ccc([N+](=O)[O-])cc2)C(C)(C)C1=O (centres unmarked),18.4
14,Cc1ccc(C(=O)OCC(=O)Nc2ccccc2)cc1NC(=O)c1ccco1,-4.37
15,Cc1ccc(N(CC(=O)NCC(O)c2ccccc2)S(=O)(=O)c2ccc(C)cc2)cc1 (centres unmarked),-65.9
16,CCOC(=O)c1c(C)[nH]c(C(=O)OCC(=O)Nc2ccc(Cl)cn2)c1C,6.52
17,CCCCN(CC)CCCNC(=O)c1cc2cc3ccc(OC)cc3nc2o1,-64.5
18,Cl.O=C(c1ccco1)N1CCN(C(c2ccccc2Cl)c2nnnn2CC2CCCO2)CC1 (centres unmarked),-12.3
19,COc1cc(NC(=O)Cn2cnc(S(=O)(=O)N3CCC(C)CC3)c2)cc(OC)c1OC,20.6
20,Cc1ccc(C)c(S(=O)(=O)NCC(=O)Nc2ccc3c(c2)OCO3)c1,3.55
21,CN(C)c1ncc(CN2CCC(CO)(CCCc3ccccc3)CC2)s1,-51.3
22,CC1(C)CC(=O)c2sc(NC(=O)c3ccccc3)nc2C1,2.82
23,CC(=O)NC(=O)COC(=O)c1ccc2ncsc2c1,18.5

row,Compound,"hERG current change (%, negative = inhibition) at 10uM [%]"
1,CCOC(=O)c1c(C)oc2ccc(OC(=O)N3CCOCC3)cc12,-16.1
2,Clc1ccccc1CN1CCN(c2ccccc2Cl)CC1,16
3,O=C1/C(=C/c2cccs2)SC(=S)N1N1CCOCC1,5.26
4,CC(=O)N1CCN(CC(=O)Nc2cc([N+](=O)[O-])ccc2Cl)CC1,15.5
5,COc1ccc(N2CCN(c3nc4ccccn4c(=O)c3/C=C(\C#N)S(=O)(=O)c3ccccc3)CC2)cc1,-2.49
6,CCN(CC)CCn1c(NS(=O)(=O)c2ccc(Cl)cc2)nc2ccccc21.Cl,-69.8
7,CCOc1ccc(N(CC(=O)NC(C)(C)C)C(=O)c2ccco2)cc1,-1.84
8,CN(C)S(=O)(=O)c1ccc(N2CCCC2)c(C(=O)Nc2nc3ccc(F)cc3s2)c1,-37.1
9,Cc1ccc(C(=O)N2CCN(c3ccc(NC(=S)NC(=O)Cc4ccccc4)cc3)CC2)cc1,-17.1
10,CCN(CC(=O)Nc1ccc(OC)c(OC)c1)CC(=O)Nc1ccccc1C(F)(F)F,-0.147
11,CC(C)Sc1nc(N)c2c3c(sc2n1)CN(C)CC3,-34
12,C=CCn1c(CCNC(=O)c2ccccc2F)nnc1SCC(=O)Nc1nc(C)cs1,-5.2
13,Cc1nn(CCCC(=O)Nc2ccccn2)c(C)c1[N+](=O)[O-],18.3
14,C/C(=N\NC(=S)NC(C)C)c1ccc(C(C)(C)C)cc1,11.1
15,COc1ccc(-c2cc(=Nc3ccc(C(=O)O)cc3)c3cc(C)ccc3o2)cc1,12.7
16,Cc1ccccc1CC(=O)NCC1CCCCC1,1.34
17,Cc1ccc(/C=N/c2sc3c(c2C(N)=O)CCCC3)o1,23.3
18,Cc1nnc(NC(=O)C2CCCN(S(=O)(=O)Cc3ccccc3)C2)s1 (centres unmarked),-2.64
19,CCCCN1C2=NC(c3ccccc3)CN2c2ccccc21.Cl (centres unmarked),-69
20,Cc1ccc(/C=C/C(=O)NC2CCS(=O)(=O)C2)cc1 (centres unmarked),20.6
21,O=C(CCCCn1c(=O)c2ccccc2n(Cc2ccccc2)c1=O)NC1CCN(Cc2ccccc2)CC1,-67.9
22,CCCCNCCOCCOc1ccccc1-c1ccccc1.O=C(O)C(=O)O,-50.1
23,CC(=O)c1cc(C#N)c(Oc2ccc(F)cc2)nc1C,13.7
